Results reported in PubChem BioAssay (NCATS).
Several values for one entry are separate records, joined by “and”; a condition that tells them apart may be missing. Equal values may be shown once. Inconclusive results are not listed. Activity calls are given as the source filed them. Unless noted, the call rests on the fitted dose curve; in most records, active means well fitted curve in the direction sought with a large enough effect; inconclusive means small, poorly fitted or top-dose-only effect, or another doubt; inactive means no such curve, though single readings can be large; an effect the other way counts as inactive or inconclusive.

Assays:
[1] = molecular target: Glucocorticoid receptor (Homo sapiens) (UniProt P04150); test: qHTS assay for small molecule agonists of glucocorticoid receptor signaling (AID 588532; active means well fitted curve in the direction sought with a large enough effect in the signal ratio, with a control signal flat; the % refers to the signal ratio;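 further: 100% = dexamethasone at 0.1 µM and 0% = DMSO only wells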); conditions: HeLa MMTV-bla, beta-lactamase ratio, agonist, 18 h; stronger effect = higher value; percent of dexamethasone control, DMSO zero
Chain of Glucocorticoid receptor (Homo sapiens) (P04150 whole entry, looked up): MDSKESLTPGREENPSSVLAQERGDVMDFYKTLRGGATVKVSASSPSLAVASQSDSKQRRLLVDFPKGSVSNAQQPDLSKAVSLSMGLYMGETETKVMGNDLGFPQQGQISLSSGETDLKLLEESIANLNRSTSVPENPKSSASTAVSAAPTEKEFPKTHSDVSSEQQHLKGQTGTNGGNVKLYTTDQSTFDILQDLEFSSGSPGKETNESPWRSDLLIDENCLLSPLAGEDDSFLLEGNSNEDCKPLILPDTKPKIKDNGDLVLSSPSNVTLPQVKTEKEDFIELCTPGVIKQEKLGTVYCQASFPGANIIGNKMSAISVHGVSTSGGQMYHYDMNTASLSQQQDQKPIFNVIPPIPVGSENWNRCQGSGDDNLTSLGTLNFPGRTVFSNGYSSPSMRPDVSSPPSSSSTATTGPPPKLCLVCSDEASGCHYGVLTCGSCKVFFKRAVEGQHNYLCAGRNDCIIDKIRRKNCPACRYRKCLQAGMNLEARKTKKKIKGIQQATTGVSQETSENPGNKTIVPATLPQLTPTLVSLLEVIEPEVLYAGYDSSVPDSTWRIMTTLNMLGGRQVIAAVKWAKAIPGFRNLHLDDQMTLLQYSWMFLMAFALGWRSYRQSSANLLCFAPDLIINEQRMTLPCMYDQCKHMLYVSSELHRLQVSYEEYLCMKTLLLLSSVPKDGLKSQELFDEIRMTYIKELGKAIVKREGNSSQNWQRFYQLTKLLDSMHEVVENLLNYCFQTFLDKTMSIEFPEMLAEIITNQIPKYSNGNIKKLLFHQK
How it was run: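 Quantitative HTS using CellSensor MMTV-bla HeLa cells in charcoal/dextran-treated serum; compounds tested up to 92 uM. After 18 h at 37 C, CCF4 dye reported reporter induction.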

[2] = qHTS assay for small molecule agonists of the antioxidant response element (ARE) signaling pathway (AID 651741; active means well fitted activation curve with a large enough effect in the signal ratio; the % refers to the signal ratio; further: potency means the concentration at half of the fitted maximal effect); conditions: HepG2 ARE-bla reporter, beta-lactamase FRET ratio, 16 h; series mostly up to 96 µM
How it was run: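 Quantitative HTS in HepG2 cells stably expressing an ARE-beta-lactamase reporter; 16 h compound exposure at 37 C, followed by 2 h room-temperature incubation with LiveBLAzer B/G FRET substrate and fluorescence measurement.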

[3] = qHTS assay for environmental chemicals that activate the Aryl hydrocarbon Receptor (AhR) signaling pathway (AID 651777); conditions: 1A2-DRE human hepatoma cells, luciferase, 24 h; activation: stronger effect = higher value; further: % of control where 0% means no effect; nearly all actives have a fitted effect of over 15% in size
How it was run: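 Human hepatoma 1A2-DRE cells, stably carrying a dioxin response element and CYP1A2 promoter driving luciferase, were exposed to compounds for 24 hr at 37 C and 5% CO2. Luciferase signal was then read after 30 min One-Glo at room temperature.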

[4] = qHTS assay for small molecule agonists of the antioxidant response element (ARE) signaling pathway measured by Nrf2-dependant transcriptional activity - cell viability counter screen (AID 720653; active means well fitted curve in the direction sought with a large enough effect in the repeat runs; an effect the other way counts as inactive or inconclusive; further: potency means the concentration at half of the fitted maximal effect); conditions: ARE-bla HepG2 viability, CellTiter-Glo ATP luminescence, 16 h; max response: stronger effect = lower value
How it was run: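 Cytotoxicity counter screen: intracellular ATP quantified by CellTiter-Glo luminescence in the same ARE-bla HepG2 plates, after 16 h compound exposure and a 2 h beta-lactamase substrate step.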

[5] = qHTS assay for cell viability of HEK293 cells (AID 743288); conditions: ATP luminescence (CellTiter-Glo), 18 h; max response: stronger effect = lower value; further: nearly all actives have a fitted effect of over 50% in size; further: potency means the concentration at half of the fitted maximal effect
How it was run: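 Total intracellular ATP, measured with a luciferase-coupled reagent, indicates the number of viable HEK293 cells. Exposure to test chemicals lasts 18 h at 37 C in 1,536-well format at 2,000 cells/well.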

[6] = qHTS assay for cell viability of the p53RE-bla HCT-116 cell line (AID 743292); conditions: p53RE-bla HCT-116 viability, ATP luminescence, 16 h; series mostly up to 95 µM; further: nearly all actives have a fitted effect of over 55% in size; further: potency means the concentration at half of the fitted maximal effect
How it was run: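 CellSensor p53RE-bla HCT-116 cells, 4,000/well, preincubated 5 h at 37 C, then exposed to compounds in DMSO for 16 h at 37 C. Viability read as CellTiter-Glo luminescence (intracellular ATP) after 30 min at room temperature.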

[7] = molecular target: Glucocorticoid receptor (Homo sapiens) (UniProt P04150); test: qHTS assay for small molecule antagonists of glucocorticoid receptor signaling (AID 588533; active means well fitted inhibition curve with a large enough effect in the signal ratio, with a control signal flat, not every such curve was filed as active; the % refers to the signal ratio;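 further: cells stimulated with 2 nM dexamethasone as agonist; on the % scale 0 is the no-effect control and ±100 the full control effect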); conditions: HeLa MMTV-bla, GRE beta-lactamase ratio, antagonist mode, 18 h; series mostly up to 76.8 µM
How it was run: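 Antagonist-mode qHTS: compound titrations added to GRE-bla HeLa cells, then dexamethasone 2 nM final; 18 h, 37 C. CCF4 FRET fluorescence normalized to dexamethasone and DMSO; IC50 from Hill fit.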

[8] = molecular target: Peroxisome proliferator-activated receptor gamma (Homo sapiens) (UniProt P37231); test: qHTS assay for small molecule agonists of peroxisome proliferator-activated receptor gamma signaling (AID 588536; active means well fitted curve in the direction sought with a large enough effect in the signal ratio, with a control signal flat, not every such curve was filed as active; the % refers to the signal ratio;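 further: 0% = DMSO basal wells and 100% = rosiglitazone at 2 µM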); conditions: HEK293 PPARg-UAS-bla, beta-lactamase ratio, 16 h, percent of rosiglitazone response, DMSO as zero; series mostly up to 76.7 µM
Chain of Peroxisome proliferator-activated receptor gamma (Homo sapiens) (P37231 whole entry, looked up): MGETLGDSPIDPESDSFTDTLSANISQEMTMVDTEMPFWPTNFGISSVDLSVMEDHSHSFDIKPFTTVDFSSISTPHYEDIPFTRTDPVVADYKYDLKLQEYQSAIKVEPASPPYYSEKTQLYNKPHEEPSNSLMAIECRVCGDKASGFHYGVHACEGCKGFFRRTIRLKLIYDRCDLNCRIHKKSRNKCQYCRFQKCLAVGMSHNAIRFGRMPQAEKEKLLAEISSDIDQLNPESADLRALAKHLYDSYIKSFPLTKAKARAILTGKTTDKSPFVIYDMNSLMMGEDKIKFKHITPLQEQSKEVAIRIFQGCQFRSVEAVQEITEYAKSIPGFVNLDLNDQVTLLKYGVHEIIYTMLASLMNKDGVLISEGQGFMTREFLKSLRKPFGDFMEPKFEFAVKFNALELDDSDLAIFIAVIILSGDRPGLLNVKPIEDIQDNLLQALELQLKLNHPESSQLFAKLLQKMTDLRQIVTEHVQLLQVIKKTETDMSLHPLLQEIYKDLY
How it was run: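 Ratiometric blue/green fluorescence (405 nm excitation; 460 and 530 nm emission) from CCF4-loaded HEK293 reporter cells serves as signal. Exposure to test compounds lasts 16 h at 37 C in medium containing 1% charcoal/dextran-treated serum.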

[9] = molecular target: Peroxisome proliferator-activated receptor gamma (Homo sapiens) (UniProt P37231); test: qHTS assay for small molecule antagonists of peroxisome proliferator-activated receptor gamma signaling (AID 588537; active means well fitted inhibition curve with a large enough effect in the signal ratio, with a control signal flat, not every such curve was filed as active; the % refers to the signal ratio;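 further: reporter cells co-stimulated with 50 nM rosiglitazone agonist during compound treatment; % of control where 0% means no effect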); conditions: HEK293 PPARg-UAS-bla, beta-lactamase ratio, antagonist mode; series mostly up to 76.8 µM
How it was run: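 Antagonist mode, beta-lactamase reporter in HEK293; charcoal/dextran FBS 1%; 3000 cells/well, 37 C 6-6.5 h; cpd titration + rosiglitazone 50 nM final, 16 h 37 C; CCF4, 2 h RT; 460/530 nm; Hill fit → IC50, efficacy.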

[10] = molecular target: Vitamin D3 receptor (Homo sapiens) (UniProt P11473); test: qHTS assay for small molecule agonists of vitamin D receptor signaling (AID 588543; calls by dose curve;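 further: 0% = DMSO basal and 100% = reference agonist control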); conditions: HEK293T VDR-UAS-bla, beta-lactamase ratio, 16 h; series mostly up to 76.8 µM
Chain of Vitamin D3 receptor (Homo sapiens) (P11473 whole entry, looked up): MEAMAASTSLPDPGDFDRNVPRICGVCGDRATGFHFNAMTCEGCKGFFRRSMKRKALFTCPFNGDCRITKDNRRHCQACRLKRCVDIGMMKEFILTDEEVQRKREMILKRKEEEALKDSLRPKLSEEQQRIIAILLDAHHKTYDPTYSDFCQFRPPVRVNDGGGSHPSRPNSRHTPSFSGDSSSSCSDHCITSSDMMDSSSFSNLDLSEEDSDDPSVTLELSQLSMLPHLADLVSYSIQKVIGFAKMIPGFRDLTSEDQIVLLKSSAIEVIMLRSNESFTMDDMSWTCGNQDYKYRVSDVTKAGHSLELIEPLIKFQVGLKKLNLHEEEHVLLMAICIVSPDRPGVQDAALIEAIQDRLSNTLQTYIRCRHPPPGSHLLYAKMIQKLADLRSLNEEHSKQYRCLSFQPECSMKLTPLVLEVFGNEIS
How it was run: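 Agonist-mode beta-lactamase reporter: HEK293T VDR-UAS-bla cells in charcoal-stripped 2% FBS, compound series 16 h 37 C, CCF4 2 h RT. EC50 from Hill fit, scaled against DMSO and 50 nM calcitriol control.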

[11] = molecular target: Thyroid hormone receptor beta (Homo sapiens) (UniProt P10828); test: qHTS assay for small molecule agonists of thyroid hormone receptor beta signaling (AID 588545; calls by dose curve;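 further: 0% = DMSO only and 100% = 10 nM T3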); conditions: TR-UAS-bla GripTite HEK 293, beta-lactamase ratio, agonist mode, 18 h; series mostly up to 76.7 µM
Chain of Thyroid hormone receptor beta (Homo sapiens) (P10828 whole entry, looked up): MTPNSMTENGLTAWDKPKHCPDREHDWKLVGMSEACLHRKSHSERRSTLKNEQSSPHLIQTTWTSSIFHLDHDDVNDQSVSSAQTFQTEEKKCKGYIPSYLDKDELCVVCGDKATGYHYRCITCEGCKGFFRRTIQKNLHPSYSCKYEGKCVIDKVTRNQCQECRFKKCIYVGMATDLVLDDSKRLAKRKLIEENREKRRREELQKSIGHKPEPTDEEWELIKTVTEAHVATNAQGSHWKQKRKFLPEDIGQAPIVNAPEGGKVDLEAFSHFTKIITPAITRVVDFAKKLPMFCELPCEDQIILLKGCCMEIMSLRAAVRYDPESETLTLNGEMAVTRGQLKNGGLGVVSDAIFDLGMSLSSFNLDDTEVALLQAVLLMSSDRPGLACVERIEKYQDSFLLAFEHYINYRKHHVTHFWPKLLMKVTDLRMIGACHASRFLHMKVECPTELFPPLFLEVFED
How it was run: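 Compounds were tested as agonists in TR-UAS-bla-GripTite HEK 293 cells. After 18 hrs at 37 C, CCF4 substrate was added and fluorescence read after 2 hrs at room temperature.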

[12] = molecular target: Thyroid hormone receptor beta (Homo sapiens) (UniProt P10828); test: qHTS assay for small molecule antagonists of thyroid hormone receptor beta signaling (AID 588547; active means well fitted inhibition curve with a large enough effect in the signal ratio, with a control signal flat, not every such curve was filed as active; the % refers to the signal ratio;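 further: cells stimulated with 0.4 nM T3 agonist during compound exposure; on the % scale 0 is the no-effect control and ±100 the full control effect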); conditions: TR-UAS-bla HEK293, beta-lactamase ratio, antagonist mode, 18 h
How it was run: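 Inhibition of T3-driven (0.4nM final) beta-lactamase reporter activity was measured over 0.59 nM to 92 uM compound after 18 h at 37 C. The cells were GripTite HEK293 TR-UAS-bla in charcoal/dextran-stripped serum, with CCF4 ratio read-out and IC50 from Hill fits.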

[13] = molecular target: Peroxisome proliferator-activated receptor alpha (Homo sapiens) (UniProt Q07869); test: qHTS assay for small molecule agonists of the peroxisome proliferator-activated receptor alpha (PPARalpha) signaling pathway (AID 651778); conditions: PathHunter PPARalpha complementation, chemiluminescence, 6 h; max response: stronger effect = higher value; further: % of control where 0% means no effect
Chain of Peroxisome proliferator-activated receptor alpha (Homo sapiens) (Q07869 whole entry, looked up): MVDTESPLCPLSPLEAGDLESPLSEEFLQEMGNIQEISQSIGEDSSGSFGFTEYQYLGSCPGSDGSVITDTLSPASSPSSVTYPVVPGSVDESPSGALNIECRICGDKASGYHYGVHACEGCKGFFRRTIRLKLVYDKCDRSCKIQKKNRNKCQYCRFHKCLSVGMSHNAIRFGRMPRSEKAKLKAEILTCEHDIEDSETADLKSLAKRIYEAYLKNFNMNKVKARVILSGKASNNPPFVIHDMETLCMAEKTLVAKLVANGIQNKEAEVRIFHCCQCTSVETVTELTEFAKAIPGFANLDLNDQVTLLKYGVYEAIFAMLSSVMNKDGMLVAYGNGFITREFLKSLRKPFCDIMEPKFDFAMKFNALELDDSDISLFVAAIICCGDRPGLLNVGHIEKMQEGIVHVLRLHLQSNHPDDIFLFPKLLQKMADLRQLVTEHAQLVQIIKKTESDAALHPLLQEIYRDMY
How it was run: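 Chemiluminescence from complemented enzyme reported PPARalpha activation in cells after 6 hr of compound treatment at 37 C. The detection reagent was incubated for 60 min at room temperature, and compounds were scored as agonists.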

[14] = molecular target: Nuclear receptor subfamily 1 group I member 2 (Rattus norvegicus) (UniProt Q9R1A7); test: qHTS assay for small molecule activators of the rat pregnane X receptor (rPXR) signaling pathway (AID 651751; call rule not given here; further: 0% is about no effect); conditions: rPXR reporter cells, luciferase (One-Glo), 24 h
Chain of Nuclear receptor subfamily 1 group I member 2 (Rattus norvegicus) (Q9R1A7 whole entry, looked up): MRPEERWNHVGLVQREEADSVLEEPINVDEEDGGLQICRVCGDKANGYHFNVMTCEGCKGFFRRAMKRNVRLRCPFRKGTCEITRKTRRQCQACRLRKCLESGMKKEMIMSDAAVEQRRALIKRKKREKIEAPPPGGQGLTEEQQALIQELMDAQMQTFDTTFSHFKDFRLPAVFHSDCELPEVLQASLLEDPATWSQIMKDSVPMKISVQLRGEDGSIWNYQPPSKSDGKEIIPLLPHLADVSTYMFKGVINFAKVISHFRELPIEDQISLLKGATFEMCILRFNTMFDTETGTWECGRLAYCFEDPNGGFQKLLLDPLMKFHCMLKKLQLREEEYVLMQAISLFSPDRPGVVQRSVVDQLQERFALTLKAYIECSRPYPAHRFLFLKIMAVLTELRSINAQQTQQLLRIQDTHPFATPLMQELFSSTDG

[15] = qHTS assay for small molecule antagonists of peroxisome proliferator-activated receptor delta signaling (AID 588535; active means well fitted inhibition curve with a large enough effect in the signal ratio, with a control signal flat, not every such curve was filed as active; the % refers to the signal ratio;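 on max response: cells co-treated with a PPAR-delta agonist as stimulator during compound exposure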); conditions: HEK293T PPARd-UAS-bla, beta-lactamase FRET ratio, 18 h; 460 nm channel
How it was run: (§1)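 HEK293T PPAR-delta-UAS-bla cells, 4000/well, 2% charcoal/dextran FBS; 5 h 37 C; cpd titration; 18 h 37 C; CCF4 2 h RT; FI 460/530 nm; Hill fit → IC50, efficacy.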

[16] = molecular target: Peroxisome proliferator-activated receptor delta (Homo sapiens) (UniProt Q03181); test: as above; conditions: HEK293T PPARd-UAS-bla, beta-lactamase FRET ratio, 18 h; series mostly up to 76.7 µM
Chain of Peroxisome proliferator-activated receptor delta (Homo sapiens) (Q03181 whole entry, looked up): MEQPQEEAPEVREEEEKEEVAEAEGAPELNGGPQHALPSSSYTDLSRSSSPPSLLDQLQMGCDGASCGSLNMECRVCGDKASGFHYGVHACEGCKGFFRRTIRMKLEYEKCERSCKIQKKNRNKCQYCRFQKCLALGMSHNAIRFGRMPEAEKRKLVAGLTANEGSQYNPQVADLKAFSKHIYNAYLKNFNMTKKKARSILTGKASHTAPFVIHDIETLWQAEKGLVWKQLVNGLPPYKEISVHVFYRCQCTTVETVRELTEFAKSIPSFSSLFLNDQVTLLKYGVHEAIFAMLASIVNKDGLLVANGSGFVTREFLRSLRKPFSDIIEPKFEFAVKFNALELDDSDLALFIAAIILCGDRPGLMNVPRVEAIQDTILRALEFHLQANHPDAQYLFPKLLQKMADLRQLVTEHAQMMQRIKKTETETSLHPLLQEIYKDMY
How it was run: as §1

[17] = qHTS assay for small molecule activators of the p53 signaling pathway (AID 651743; active means well fitted activation curve with a large enough effect in the signal ratio, not every such curve was filed as active; the % refers to the signal ratio; further: % of control where 0% means no effect); conditions: HCT-116 p53RE-bla, beta-lactamase FRET ratio, 16 h; activation: stronger effect = higher value
How it was run: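 Read-out is fluorescence intensity from the LiveBLAzer B/G FRET substrate, added for 2 hours at room temperature after HCT-116 p53RE-bla cells had been incubated with compounds for 16 hours at 37 C.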

[18] = molecular target: Vitamin D3 receptor (Homo sapiens) (UniProt P11473); test: qHTS assay for small molecule antagonists of vitamin D receptor signaling (AID 588541; calls by dose curve;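 further: receptor activated by calcitriol during compound treatment; on the % scale 0 is the no-effect control and ±100 the full control effect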); conditions: HEK293T VDR-UAS-bla, beta-lactamase ratio, antagonist mode; series mostly up to 76.7 µM
How it was run: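 Antagonist-mode beta-lactamase reporter assay: HEK293T VDR-UAS-bla cells were exposed to titrated compound alongside 1-alpha,25-dihydroxyvitamin D3 at 3 nM final for 16 h. Values were normalized to the 50 nM agonist control and DMSO basal, with IC50 and efficacy from Hill equation fits.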

[19] = qHTS assay for small molecule antagonists of retinoid X receptor alpha signaling (AID 588546; active means well fitted inhibition curve with a large enough effect in the signal ratio, with a control signal flat, not every such curve was filed as active; the % refers to the signal ratio;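 further: cells stimulated with 9-cis-retinoic acid as agonist; on the % scale 0 is the no-effect control and ±100 the full control effect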); conditions: HEK293T RXRa-UAS-bla, beta-lactamase ratio, antagonist mode; measured here: W530 green channel, cytotoxicity proxy
How it was run: (§2)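 Beta-lactamase reporter inhibition, read as CCF4 fluorescence ratio (ex 405, em 460/530 nm) after 2 h at RT. HEK293T UAS-bla cells, 2500/well, were stimulated with 9-cis-RA at 500 or 100 nM final alongside test compound for 18 h at 37 C.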

[20] = molecular target: Retinoic acid receptor RXR-alpha (Homo sapiens) (UniProt P19793); test: as above; conditions: HEK293T RXRa-UAS-bla, beta-lactamase ratio, antagonist mode
Chain of Retinoic acid receptor RXR-alpha (Homo sapiens) (P19793 whole entry, looked up): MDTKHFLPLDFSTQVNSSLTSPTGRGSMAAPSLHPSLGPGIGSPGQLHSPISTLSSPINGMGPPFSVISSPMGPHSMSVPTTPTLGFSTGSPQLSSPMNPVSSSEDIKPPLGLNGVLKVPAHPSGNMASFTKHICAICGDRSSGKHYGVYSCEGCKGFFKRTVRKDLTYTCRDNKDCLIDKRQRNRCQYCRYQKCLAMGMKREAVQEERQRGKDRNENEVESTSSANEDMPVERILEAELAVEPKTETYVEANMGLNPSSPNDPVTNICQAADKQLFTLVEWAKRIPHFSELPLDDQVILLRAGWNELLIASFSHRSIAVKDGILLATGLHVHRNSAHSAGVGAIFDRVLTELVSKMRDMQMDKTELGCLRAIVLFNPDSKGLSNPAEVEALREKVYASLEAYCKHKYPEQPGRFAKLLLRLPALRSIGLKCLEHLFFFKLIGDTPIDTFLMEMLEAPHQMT
How it was run: as §2

[21] = qHTS assay for small molecule activators of the nuclear factor-kappa B (NF-kB) signaling pathway (AID 651749; active means well fitted activation curve with a large enough effect in the signal ratio; the % refers to the signal ratio; further: % of control where 0% means no effect); conditions: NF-kB-bla ME-180 cells, beta-lactamase FRET ratio, 16 h; activation: stronger effect = higher value
How it was run: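 Readout: beta-lactamase reporter driven by an NF-kB response element, detected fluorescently as loss of FRET. Cells were the ME-180 line, treated 16 hr at 37C with pin-transferred compound.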

[22] = qHTS assay for small molecule agonists of the antioxidant response element (ARE) signaling pathway measured by Nrf2-dependant transcriptional activity (AID 720636; active means well fitted curve in the direction sought with a large enough effect in the repeat runs; an effect the other way counts as inactive or inconclusive; further: % of control where 0% means no effect); conditions: ARE-luc HepG2, Nrf2 luciferase reporter, 16 h; series mostly up to 92.4 µM
How it was run: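 ARE-luc HepG2 cells carrying an Nrf2-responsive luciferase reporter were plated in medium with 1% dialyzed FBS, left 6 hr at 37 C to attach, then exposed to compound for 16 hr. Luciferase luminescence was read after ONE-Glo addition.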

Cc1cc(Cc2cc(C)cc(C(C)(C)C)c2O)c(O)c(C(C)(C)C)c1
active: Potency [2] 48.6 µM | Potency [4] 39.8 µM | Potency [5] 50.1 µM | Potency [6] 44.7 µM
inactive: activation [1] 20.3% | activation [3] -12.4%

S=C([S-])NCCNC(=S)[S-].[Mn+2]
inactive: Potency [7] | outcome [8] | Potency [9] | outcome [10] | Potency [11] | activity change % (negative = inhibition) [12] -12.7% | activation [3] 2.64% and 10.8% | max response [13] -2% and -3.91% | max response [4] -8.97% and -21.3% | max response [5] -16.3% | Potency [6] | max response [14] -0.103% and -4.92%

CC(COc1ccc(C(C)(C)C)cc1)OS(=O)OCCCl (stereo not given)
active: Potency [2] 27.3 µM
inactive: Potency [16] | outcome [10] | Potency [11] | activity change % (negative = inhibition) [12] -14.9% | activation [17] 8.46% | activation [3] 12.5% | max response [13] -2.96% | max response [5] -26.1% | Potency [6] | max response [14] -11.7%
82.6%: max response [15]

CCCCC(CC)CN1C(=O)C2C3C=CC(C3)C2C1=O (stereo not given)
inactive: activation [1] -12.6% | outcome [8] | Potency [9] | Potency [18] | outcome [10] | max response [20] -2.63% | activity change % (negative = inhibition) [12] 4.69% | activation [17] -2.19% | activation [21] 0.646% | activation [3] -3.03% | max response [13] 7.9% | Potency [22] | max response [4] 8.11% | max response [5] -5.32%
8.85%: max response [19]
